According to PubChem BioAssay (NCI):
About 83,000 compounds went through this panel and 20% of them were active in at least one assay; those are over-represented in the sample as a whole.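 Assay: single dose, 48 h. Readout: percent growth (0 = no net growth; negative = cell death). Active: <10.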 A number with no mark means an inactive call. The source made the active and inactive calls.

Legend:
Assay in all cases: NCI-60 one-dose screen, 48 h (100 = growth as untreated, 0 = no growth, -100 = all killed)
Conditions in all cases: 10 µM
RPMI-8226 leukemia = tested on: RPMI-8226 leukemia
OVCAR-8 ovarian = tested on: OVCAR-8 ovarian
OVCAR-5 ovarian = tested on: OVCAR-5 ovarian
OVCAR-4 ovarian = tested on: OVCAR-4 ovarian
SK-OV-3 ovarian = tested on: SK-OV-3 ovarian
IGROV1 ovarian = tested on: IGROV1 ovarian
OVCAR-3 ovarian = tested on: OVCAR-3 ovarian
HS 578T breast = tested on: HS 578T breast
NCI/ADR-RES ovarian = tested on: NCI/ADR-RES ovarian
T-47D breast = tested on: T-47D breast
BT-549 breast = tested on: BT-549 breast
MDA-MB-435 melanoma = tested on: MDA-MB-435 melanoma
SW-620 colon = tested on: SW-620 colon
MCF7 breast = tested on: MCF7 breast
HCT-116 colon = tested on: HCT-116 colon
HCC-2998 colon = tested on: HCC-2998 colon
KM12 colon = tested on: KM12 colon
MDA-MB-468 breast = tested on: MDA-MB-468 breast

| SMILES | growth (RPMI-8226 leukemia) | growth (OVCAR-8 ovarian) | growth (OVCAR-5 ovarian) | growth (OVCAR-4 ovarian) | growth (SK-OV-3 ovarian) | growth (IGROV1 ovarian) | growth (OVCAR-3 ovarian) | growth (HS 578T breast) | growth (NCI/ADR-RES ovarian) | growth (T-47D breast) | growth (BT-549 breast) | growth (MDA-MB-435 melanoma) | growth (SW-620 colon) | growth (MCF7 breast) | growth (HCT-116 colon) | growth (HCC-2998 colon) | growth (KM12 colon) | growth (MDA-MB-468 breast) |
| --- | --- | --- | --- | --- | --- | --- | --- | --- | --- | --- | --- | --- | --- | --- | --- | --- | --- | --- |
| O=c1[nH]n(C(=S)N/N=C/c2ccc(F)cc2)c(=O)c2ccccc12 | -22.5% (active) | 36.4% | 91.2% | 82% | 102% | 90.5% | 32.5% | 91.6% | 31.1% | 58.7% | 70.1% | 84.5% | 30.4% | 15.9% | -66% (active) | 92.9% | 36.2% | 57.7% |
| O=C1CCC(N2Cc3c(C#CCCCNC(=O)c4ccc(NC(=O)[C@@H]5NC6(CCCCC6)[C@@]6(C(=O)Nc7cc(Cl)ccc76)[C@H]5c5cccc(Cl)c5F)cc4)cccc3C2=O)C(=O)N1 (stereo not given in full) | 43.7% | 69% | 76.6% | 56.5% | 74.2% | 11.7% | 72.3% | 46.2% | 85.7% | 38.4% | 32.5% | 61.6% | 84.7% | 5.5% (active) | 12.6% | 58.6% | 49.2% | 39.3% |
| O=C(c1ccc(O)cc1)C1[C@H](c2ccccc2Br)[C@@H](c2ccccc2)NC12C(=O)Nc1ccc(Cl)cc12 (stereo not given in full) | 4.84% (active) | 4.97% (active) | -2.71% (active) | 17% | 29.6% | 7.88% (active) | -46.2% (active) | 5.54% (active) | 11.2% | 18.2% | 15.7% | -16.4% (active) | -0.351% (active) | -17.2% (active) | 18.4% | -73.2% (active) | -20.7% (active) | -47.1% (active) |
| CCCCCCCCCCCCCCCCCCCC(=O)NCCc1c[nH]c2ccc(OC(=O)NOCCOCCOCCOCCOCCOCCOCCOCCOCCOCCOCCOCCOCCOCCOCCOCCOCCOCCOCCOCCOCCOCCOC)cc12 | -29.5% (active) | 7.17% (active) | -5.89% (active) | 29.8% | -10.1% (active) | 18.9% | 11.8% | -18.9% (active) | 89.3% | -8.69% (active) | -12.7% (active) | 17.2% | 26.6% | -12.3% (active) | -21.7% (active) | -2.45% (active) | 14.9% | -14.7% (active) |
| Cc1cc(C)nc(NS(=O)(=O)c2ccc(N/C(N)=N/c3nccc(-c4cccs4)n3)cc2)n1 | 87% | 101% | 107% | 93.6% | 84.4% | 72.6% | 107% | 77.7% | 101% | 78.8% | 111% | 106% | 102% | 67.6% | 96.4% | 127% | 96.9% | 106% |
| CCN1CCN(c2ccc(NC(=O)Nc3ccc(-c4cc(C(=O)NC)c5ncccc5n4)cc3)cc2C(F)(F)F)CC1 | -50.3% (active) | -94.1% (active) | -100% (active) | -100% (active) | -88.7% (active) | -98.2% (active) | -100% (active) | -51.5% (active) | -65.3% (active) | 49.4% | -96% (active) | -100% (active) | -100% (active) | -83.1% (active) | -100% (active) | -100% (active) | -98.8% (active) | -96.4% (active) |
| COc1ccc(CCN2C(=O)/C(=C/c3csc(C#N)n3)SC2=S)cc1OC | -7.56% (active) | 69.2% | 116% | 66.3% | 107% | 90.7% | -17.7% (active) | 66.3% | 93.3% | -7.6% (active) | 24.5% | 23.5% | -20.5% (active) | -15.9% (active) | -69.1% (active) | 116% | 35% | -80.6% (active) |
| COc1ccc2[nH]c(O)c(N=NC(=O)c3cc(-c4ccc(C)cc4)nc4ccccc34)c2c1 | 76.4% | 88.5% | 119% | 91.8% | 106% | 102% | 98.3% | 91% | 71.6% | 69% | 139% | 95.4% | 107% | 61% | 78.1% | 115% | 95.1% | 76.2% |
| CCOC(=O)C1=C(N)N(c2ccc(Cl)cc2)C2=C(C(=O)CC(C)(C)C2)C1c1ccc(N2CCOCC2)cc1 (stereo not given) | 99.9% | 100% | 106% | 105% | 109% | 98% | 102% | 109% | 97.4% | 90.8% | 23.8% | 101% | 107% | 93.2% | 99.2% | 103% | 107% | 84.2% |
| O=C(O)CCCCCCCCCCN1C(=O)/C(=C/c2cnc(-c3ccc(Cl)cc3)s2)SC1=S | 74.9% | -2.09% (active) | 56.9% | 67% | 3.51% (active) | 23.9% | -15.1% (active) | 58.6% | 11% | 47.2% | -17.1% (active) | 49% | 27.6% | 27.1% | 4.89% (active) | 82.4% | 14% | 52.3% |
| COc1cc(NC(=O)c2cc(-c3ccc(F)cc3F)ccc2O)cc(OC)c1OC | 12% | 48% | 111% | 17.3% | 34.5% | 38% | 26.1% | 26.1% | 41.5% | -10.1% (active) | 4.31% (active) | 36.2% | 55.3% | 38.9% | 42.5% | 63.9% | 29.8% | 15% |
| COc1cc(/C=C/C(=O)c2cc(OC)c(OC)c(OC)c2)ccc1Oc1nc(Nc2ccc(F)cc2)nc(N(C)C)n1 | -19.8% (active) | -59.6% (active) | -44.7% (active) | 18.4% | 49.5% | -64.3% (active) | 12.1% | 16.1% | -29.6% (active) | 25.9% | -89.8% (active) | -62.4% (active) | 1.14% (active) | 2.35% (active) | -77.6% (active) | -81.5% (active) | -41.1% (active) | -39.6% (active) |
| CCCCCCCCCCCCCCCCCCCC(=O)NCCc1c[nH]c2ccc(O)cc12 | 28.2% | 102% | 111% | 98% | 137% | 93.6% | 87.4% | 112% | 96.2% | 103% | 32.3% | 112% | 112% | 84.9% | 83.3% | 114% | 88.5% | 128% |
| Nc1nc(Nc2ccc(Cl)cc2)n(Cc2cccc(Br)c2)n1 | 2.44% (active) | 2.52% (active) | -24.5% (active) | 9.75% (active) | -2.59% (active) | -5.03% (active) | -35.3% (active) | -25.9% (active) | -25% (active) | 15.1% | -51.4% (active) | -64.9% (active) | -16.5% (active) | -31.6% (active) | -57.7% (active) | -71.6% (active) | -0.172% (active) | -46.5% (active) |
| COc1ccc2nc(Cl)c(-c3cc(-c4ccccc4)nc(=S)[nH]3)cc2c1 | 71.7% | 68.2% | 95.1% | 90.1% | 37.4% | 79% | 80.8% | 31.7% | 40.9% | 76.4% | 14.7% | -27.6% (active) | 78.9% | 65% | 66.4% | 97.3% | 76.8% | 76% |
| O=C1NC(=NC23CC4CC(CC(C4)C2)C3)N/C1=C\c1ccc2ncoc2c1 | -4.5% (active) | 13.4% | -14.4% (active) | 13.4% | 26.8% | 3.59% (active) | 24.1% | -0.689% (active) | 4.58% (active) | -0.573% (active) | -20.6% (active) | 16.8% | 9.67% (active) | 1.42% (active) | 27.6% | -5.81% (active) | 4.28% (active) | -60% (active) |
| O=C(Cn1cc(CSc2nnc3oc4ccccc4n23)nn1)Nc1ccc(Br)cc1 | 93.2% | 16% | 91.6% | 87% | 53.8% | 75% | 87% | 20.3% | 51.3% | 70.5% | 92.1% | – | 108% | 65.3% | 82% | 96.4% | 85.7% | 80.1% |
